# High-throughput results: PubChem, National Center for Advancing Translational Sciences (NCATS)
# Only some compounds are listed: those with a hit (about 19% of all), similar ones and a draw of the others.
# MARV entry inh – Marburg virus entry inhibition. Marburg virus pseudotyped entry inhibition, cell reporter. Potency, µM (titrated, usually from 37.8 µM), inactives show at the highest dose activity change, negative = inhibition, actives largely listed as inhibitors. actives 1.8% (n = 300,000). AID 540276; calls by dose curve; tested in HEK293 cells; also: potency is read from the fitted curve at half-maximal effect; % is scaled to controls: 0 for no effect and ±100 for the full control effect
# Pf growth 96h – P. falciparum growth inhibition at 96 hours. P. falciparum luciferase reporter growth, 96 h. Potency, µM (series often up to 28.7 µM), inactives show at the highest dose activity change, negative = inhibition, most hits filed as inhibitors. actives 6.9% (n = 320,000); also: potency is read from the fitted curve at half-maximal effect; % is scaled to controls: 0 for no effect and ±100 for the full control effect
#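 Parasite growth measured via integrated firefly luciferase reporter in P. falciparum. Infected erythrocytes at 2% hematocrit, 0.05% parasitemia final were treated 96 hours at 37 C under 5% CO2, and luminescence was read.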
# Cycloheximide cs – counter-screen hit for Shiga toxin inhibitors, cycloheximide | cell reporter, cycloheximide protein synthesis inhibition counterscreen | max response, % | actives 12% (n = 300,000) | AID 2314; in the data active = max response mostly above about 13%, no sharp cut-off; inactive = mostly below about 14%; also: read at 38.3 µM for the half of the compounds with a filed dose; 0% is about no effect
# LASV entry inh – inhibitors of Lassa virus binding or cell entry; AID 540256; Potency, µM (titrated, usually from 37.9 µM), without a hit: at the highest dose activity change, negative = inhibition, usual class: inhibitors; actives 1.2% (n = 300,000); Lassa virus pseudotype entry inhibition, cell reporter; calls by dose curve; tested in HEK293 cells; also: potency is read from the fitted curve at half-maximal effect; % is scaled to controls: 0 for no effect and ±100 for the full control effect; nearly all actives have a fitted effect of over 50% in size
# Pf growth 48h – inhibits P. falciparum growth in the first generation, 48 h. actives 5.9% (n = 310,000). AID 504832. P. falciparum luciferase growth in erythrocytes, 48 h. Potency, µM (series often up to 28.7 µM), inactives show at the top dose activity change, negative = inhibition, usual class: inhibitors; also: potency is read from the fitted curve at half-maximal effect; % is scaled to controls: 0 for no effect and ±100 for the full control effect
#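 Compounds are pin-transferred into medium, infected erythrocytes (2% hematocrit, 0.1% parasitemia final) are added, and plates sit one parasite generation at 37 C in 5% CO2. Detection reagent is then added and luminescence measured.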
# Shiga toxin inh – Shiga toxin inhibition; Vero cells, Shiga toxin protein synthesis inhibition reporter; inhibition, % at 38.7 µM; AID 2315; actives 9.2% (n = 290,000); in the data active = inhibition mostly above about 28%, no sharp cut-off; inactive = mostly below about 43%; also: 0% is about no effect
# An asterisk follows results filed as active; u = inconclusive; x = no result shown; [ ] = dose if it differs, or a comment. Unless noted, calls follow the shape of the dose curve; as a rule, active = well fitted inhibition curve with a large enough effect; inconclusive = small, poorly fitted or top-dose-only effect, or another doubt; inactive = no such curve, though single readings can be large or run the other way.
SMILES,MARV entry inh,Pf growth 96h,Cycloheximide cs,LASV entry inh,Pf growth 48h,Shiga toxin inh
COC(=O)c1ccc(OC(=O)C2CC(=O)N(c3cccc(C)c3)C2)cc1 (stereo not drawn),9.8%,x,5.0,3.9%,18.8%,0.5
O=C(NCCN1CCCCC1)c1ccc2c(c1)OCCO2,u,x,13.6*,u,44.1%,30.9
COc1cc(CNCCc2ccccc2)cc(Br)c1OCC(=O)Nc1ccccc1C,20.6µM*,u,-2.4,3.3%,-21.0%[5.75 µM],4.1
CN(C)S(=O)(=O)NCCNC(=O)c1cc(OCC(F)(F)F)ccc1OCC(F)(F)F,u,17.9%,-1.8,u,6.9%,-2.2
CCOC(=O)N1CCN(S(=O)(=O)CCNC(=O)c2ccccc2)CC1,-4.0%[46.1 µM],4.0%,x,-12.7%,9.9%,x
Fc1ccc(C2c3[nH]c4ccccc4c3CCN2Cc2ccoc2)cc1 (stereo not drawn),u,u,9.2,-17.2%[46.1 µM],u,0.7
CN(C)CCCN(C(=O)c1ccc2c(c1)OCCO2)c1nc2ccc(Cl)cc2s1,x,11.7µM*,14.5*,x,10.4µM*,35.8
O=C(c1cc(-c2ccccc2)on1)N1CCc2ccccc2C1,2.1%[46.1 µM],u,-0.6,u,25.8%,-6.0
CSCCC(NC(=O)c1ccco1)C(=O)NCCc1ccc(Cl)cc1 (stereo not drawn),8.4%,x,x,7.5%,x,x
COc1ccccc1CNC(=O)C(C)Sc1ccc(C)cc1 (stereo not drawn),7.7%[46.1 µM],16.1%,-3.2,3.8%,2.4%,25.9
COc1cc(CNCC(C)C)cc(Br)c1OCC(=O)Nc1ccccc1,u,10.4µM*,-2.2,-13.0%,9.28µM*,-10.2
CC1(C)NC(=O)N(CCOCCSc2ccccc2)C1=O,-1.2%,9.28µM*,-1.9,u,33.9%,28.2
O=S1(=O)C[C@@H](N2CCOCC2)[C@H](N2CCOCC2)C1,9.7%,-1.9%,6.8,0.0%,-25.5%,11.9
CSc1ccc(S(=O)(=O)N2CCC(C(=O)NCc3ccco3)CC2)cc1,8.0%[46.1 µM],u,-0.5,-26.8%,1.65µM*,26.6
CCOC(=O)Cc1csc(NC(=S)NC(=O)c2ccc(F)cc2)n1,16.1%,u,8.2,-13.3%,u,-2.9
Cc1cccc(C=Nc2ccc3c(c2)oc2ccccc23)c1O,u,-29.9%,62.5*,12.2%,50.8%,97.9*
CC(=O)c1ccc(N2Cc3ccccc3/C2=N\C(=O)Nc2ccc(Cl)cc2)cc1,u,209.9%,43.2*,26.5%,68.9%,33.0*
O=C(Nc1nccs1)c1ccc(COc2ccc(Cl)cc2)o1,5.0%,u,29.9*,13.5%,-0.8%,55.1*
CCS(=O)(=O)N1CCC(c2nc(-c3ccc(C(F)(F)F)cc3)no2)CC1,-1.1%,-13.5%,-0.4,u,-14.6%,-16.9
Nc1nc(C2C(=O)CCCC2=O)cs1,18.2%,-47.6%,-3.6,11.7%,-9.0%,-6.4
N#Cc1ccc(-c2ccco2)nc1SCc1ccccc1,-18.7%,-3.8%[5.75 µM],-3.7,-10.8%,1.5%,-16.9
O=C(N/N=C/c1ccc(O)cc1)c1cccc(C(F)(F)F)c1,u,11.5%,6.5,-28.6%,19.7%,9.2
CN(CCOc1ccccc1Cl)Cc1ccccc1,x,4.5%,13.4*,x,33.0%,x
CC1CCN(S(=O)(=O)c2ccc3c(c2)N(CC(=O)NCCCN2CCCCC2C)C(=O)CS3)CC1 (stereo not drawn),x,-0.2%,-3.4,-19.8%[46.1 µM],u,-9.4
O=C(CN1CCCC1)Nc1ccc(Oc2ccc(NC(=O)CN3CCCC3)cc2)cc1,2.06µM*,x,-4.2,13µM*,u,-8.8
SMILES,MARV entry inh,Pf growth 96h,Cycloheximide cs,LASV entry inh,Pf growth 48h,Shiga toxin inh
Cc1ccccc1-c1nnn(Cc2ccc(F)cc2Cl)n1,x,7.9%,17.8,x,54.0%,24.0*
CC(C)NC(=O)c1sc(=S)n2c1[nH]c(=O)c1ccc(C(=O)NCCc3ccc(Cl)cc3)cc12,x,u,-2.7,x,u,6.8
COc1c(Cl)cc(Cl)cc1CNCc1ccccc1,0.3%,9.2%,3.7,3.6%,6.0%,29.7
CC(C)N(Cc1ccccc1)S(=O)(=O)c1ccc2c(c1)NC(=O)CO2,-9.2%[46.1 µM],u,-9.9,u,-6.4%,-1.3
CCOc1ccc(-n2c(-c3ccco3)n[nH]c2=S)cc1,10.5%,u,-3.7,8.3%,-0.1%,-14.9
CCNC(=O)c1sc(-c2ccccc2)nc1C,14.7%,x,44.5*,6.4%,86.6%,65.9*
C=CCc1cccc2cc(C(=O)Nc3ccc(CC(=O)O)cc3)c(=O)oc12,u,31.2%,-0.9,u,1.4%,-1.9
O=C(N/N=C/c1ccc(OCc2ccccc2)cc1)c1ccncc1,x,u,13.0*,x,3.4%,81.2
CC1Cc2ccccc2N1C(=O)c1ccc2snnc2c1 (stereo not drawn),u,-17.0%,-5.1,6.9%,-17.9%,-20.1
COc1ccc(C(CC(=O)O)NC(=O)COc2ccccc2)cc1OC (stereo not drawn),-15.7%[46.1 µM],34.7%,-2.2,16.8%,-1.8%,10.4
Cc1ccc(C(=O)c2ccc(C(F)(F)F)cc2)cc1,6.4%,12.9%,-3.7,x,x,-3.3
O=C(NCC1CCCO1)C1CCN(S(=O)(=O)c2ccc(Br)cc2)CC1 (stereo not drawn),x,3.8%,-3.0,x,1.1%,-22.8
O=C(O)CC(CC(=O)Nc1nncs1)c1ccccc1 (stereo not drawn),27.1%[46.1 µM],-14.4%,-4.9,0.2%,8.8%,-18.7
Nc1cc(Cl)ccc1C(=O)OCC(=O)N1CCOCC1,x,28.9%,21.2*,x,35.0%,25.2
Cc1ccc(S(=O)(=O)N2CCN(S(=O)(=O)c3cccs3)CC2)cc1,-8.9%,2.3%,32.9*,-9.1%,18.1%,55.7*
CCS(=O)(=O)N1CCC(c2nc(-c3ccc(C)cc3)no2)CC1,4.8%,u,55.4*,-5.8%,78.4%,74.0*
Cc1cc(C(=O)N/N=C/c2ccc3c(c2)OCO3)c2ccccc2n1,0.4%,67.1%,-1.8,x,-11.9%,-6.3
CC(NC(=O)Nc1ccc(Cl)cc1)c1ccccc1 (stereo not drawn),x,10.4µM*,1.6,x,23.6%,14.6
CC1(c2ccc3ccccc3c2)NC(=O)N(CC(=O)O)C1=O (stereo not drawn),1.2%[46.1 µM],49.9%,-4.5,11.7%,20.8%,-7.2
COc1cccc2c1[C@@H]1CN(CCCCn3c(=O)[nH]c4c(sc5ncc(-c6ccccc6)nc54)c3=O)C[C@@H]1CO2,7.94µM*,u,x,u,u,x
Cc1c(C(=O)Nc2cccc([N+](=O)[O-])c2)cnn1-c1ccccc1,x,179.1%,47.0*,x,50.1%,113.5*
